Source: the supplement of paper PMC6555819

Key:
Assay in all cases: PBM binding z-score (relative to random genomic background probes); higher = stronger binding; sequences stand for … in GC…GCGATTGACAGCGTAGAATGAAGG
[1] = system: RARb homodimer (NR concentration 270 nM)
Outline: (§1)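 Probes were double-stranded and carried 34-nt variable regions with direct-repeat seeds, single-nucleotide variants, half-site ablations and random human genomic background sequences, printed on custom Agilent 4×180K protein-binding microarrays. Arrays were incubated 1 h with ligand-free nuclear receptor dimers in PBS pH 7.4, 2% milk, 0.02% Triton X-100, 1 mM DTT, 0.2 mg/mL BSA and 0.4 mg/ml salmon testes DNA. Antibodies against each partner (one per run) detected binding, and scanned fluorescence was regression-normalized. Binding z-scores use the random background probes as reference.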

[2] = system: RARg:RXRa (NR concentration 270 nM, RXRa partner concentration 90 nM)
Outline: as §1

[3] = system: RARg homodimer (NR concentration 270 nM)
Outline: as §1

[4] = system: RXRa DBDmut IVT, anti-RXR (DBD mutation: RXRa K156A/R161A, NR concentration 90 nM)
Outline: as §1

[5] = system: RXRa homodimer (NR concentration 180 nM)
Outline: as §1

[6] = system: THRa:RXRa (NR concentration 90 nM, RXRa partner concentration 90 nM)
Outline: as §1

[7] = system: THRa homodimer (NR concentration 90 nM)
Outline: as §1

[8] = system: VDR homodimer (NR concentration 270 nM)
Outline: as §1

Sequence | PBM binding z-score [1] | PBM binding z-score [2] | PBM binding z-score [3] | PBM binding z-score [4] | PBM binding z-score [5] | PBM binding z-score [6] | PBM binding z-score [7] | PBM binding z-score [8]
ACAGACAGGCGAGTGAAGGTAACTCAGCTGGACG | -0.318 | -0.0341 | -0.0147 | -0.699 | 0.296 | 0.0808 | -0.312 | -0.484
CCTGCTGGGTCATGGTCAGCTAATCTACAGTATG | 2.6 | 3.56 | 3.65 | 0.81 | 2.88 | 2.04 | 0.0617 | -0.0341
TGTCAAATTTCAAAGGTAACGTAAGTATCCACAC | 0.519 | 0.768 | 0.628 | -0.231 | 0.652 | 1.27 | -0.123 | -0.127
CAAACTAGGTCAAAGGTTAAAGTCGAGCCAACCA | 3.86 | 7.3 | 5.26 | 2.59 | 8.93 | 4.29 | 1.04 | 1.6
TCTCGTAGATCAAAGGTTAAGAAAGCCGAAGCCT | 1.36 | 1.65 | 0.587 | 0.764 | 2.94 | 1.14 | -0.441 | 0.265
CTCGAAAGGTCGTGCTAAGGTGAGTATACCAAAC | 3.37 | 6.03 | 4.31 | 2.01 | 5.25 | 4.61 | 1.79 | 1.29
ATCTCTAGGTAACCAAGTTCGGTGAATGCCGAAC | 0.477 | 0.289 | 0.0649 | 0.0543 | 0.189 | 0.968 | 0.803 | 1.13
AGTCAAAGTTCATCTAGGTAGCGTAAGATATGCT | 3.79 | 5.6 | 5.81 | 4.63 | 4.48 | 2.62 | -0.478 | 5.34
CCTGCTGGGCCACGAAAGGTCATTGATTCAGTGA | 4.56 | 4.89 | 4.55 | 0.711 | 5.39 | 3.87 | 0.572 | 2.37
GCTAGTTGGTCATTAAAAGGTCACACACCGGTCG | 5.47 | 6.05 | 4.99 | 0.694 | 5.65 | 3.8 | 2.01 | 1.75
TAGCCTAGGTCATTCGGGCCAGTATAGTGTCGGC | 3.25 | 3.72 | 4.17 | 1.79 | 3.07 | 3.16 | 1.11 | 1.49
CATACAGGGTCAGCTAGGTCAGAGTAGGGACGGC | 4.28 | 5.09 | 5.08 | 1.93 | 4.95 | 4.07 | 2.33 | 2.85
TAGCCTAGGTCATGGGCCAGTATACCACGCGAAC | 2.71 | 4.27 | 4.78 | 0.316 | 3.57 | 2.93 | 1.3 | 0.506
AGAATGAGGTTATACGTAGATGAGGGAAGAAAGT | 0.964 | 1.74 | 1.17 | 1.8 | 2.24 | 2.26 | 0.843 | 0.924
TCTATTAGTTGAAGGGGAACCGACGAGTCCGTTT | 0.0488 | 0.44 | 0.17 | 2.05 | 0.673 | 0.226 | 0.565 | 1.61
TCTTGTAGATCAACAGGAGGTTAAGAATGATCGA | 0.596 | 1.13 | 0.374 | 0.333 | 0.964 | 0.774 | -0.347 | 0.202
TACCCTAGGTCAGATCGGGCCAGTATACGCTATA | 2.63 | 2.98 | 3.5 | 0.165 | 1.54 | 4.19 | 0.64 | 0.268
ATCTCTAGGTAACCAAGTGCAGTGAATGCCGAAC | 0.232 | 0.129 | 0.205 | 0.0153 | 0.0437 | 0.515 | 0.223 | 0.337
CAAACTAGGTCAAAGGGCAAAGTCGAGCCAACCA | 3.81 | 6.04 | 5.28 | 1.76 | 7.35 | 3.56 | 0.847 | 1.06
CAAACTAGGTCAAGAGGACAAAGTCCGCTTCCCG | 3.78 | 4.36 | 5.19 | 1.45 | 2.74 | 3 | 1.29 | 0.916
CAAACTAGGTCACCGGAAGGTCACAGTCCGCATG | 5.72 | 8.31 | 7.76 | 2.19 | 6.67 | 4.49 | 3.69 | 3.04
TCTTGTAGATCCAAGGTTAAGAAAGCCGAAGCCT | 0.743 | 0.336 | 0.0629 | 0.928 | 1.13 | 1.27 | 0.204 | 0.0451
CCGAGTAGGTGATGGGGCATTCAGGCAACGGTGA | 0.69 | 0.024 | -0.0731 | -0.961 | 0.074 | 0.211 | -0.0233 | -0.306
CCTTACGGGTCACTCCAGGTTATACCATCGGAGT | 2.89 | 4.32 | 4.44 | 1.3 | 4.29 | 4.98 | 0.681 | 1.45
CGAACTAGGTCATTGACAGGGCAGTGAATAGTAA | 2.93 | 5.12 | 4.41 | 2.54 | 2.89 | 2.64 | 0.623 | 1.08
CCTACTGGGCCAAGGTAATTGATCAGTCAAAGCA | 0.0571 | -0.354 | -0.0827 | -0.902 | -0.382 | 0.383 | -0.112 | -0.51
CCTGCTAGGTCAATGATCAGCTAAAGCAGCTCGC | 2.32 | 3.18 | 4.16 | 1.82 | 1.83 | 1.99 | -0.185 | -0.421
TGGAGTAGGTTACCAATGGGGCATTCAGCTTTCT | 1.16 | 1.4 | 0.805 | -0.418 | 0.605 | 0.403 | -0.198 | -0.00533
